Results on 95 molecules are retold here after PubChem BioAssay AID588334 (Broad Institute, 2011).

In all, about 300,000 compounds went through this assay and about 2,300 (0.77%) were called active. The sample holds actives, similar compounds and a random draw of the others, so the mix is not that of the screen. A number with no mark means an inactive call.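 The calls were made as follows: active = mean activation of at least 80% with every replicate also reaching 80%; inconclusive = mean reaches 80% but some replicate falls short; inactive = the rest.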 Where a SMILES comes first, the peptide text is derived from it. [ ]: non-standard residue; d: D form. ξ: configuration not given here. Ac5c = NC1(C(=O)O)CCCC1; ξS = NC(CO)C(=O)O

A short description of the test: activators of MITF-driven TRPM1 promoter reporter, primary screen, cell-based, SK-MEL-5, luciferase, single point (AID 588334).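 Also: 0% = neutral control wells and 100% = parthenolide positive control wells.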 The note with it: SK-MEL-5 TRPM1-promoter luciferase, 24 h; at 12.5 µM; active compounds read high; % of positive control, neutral wells = 0.
`C[C@H](O)[C@@H]1C(=O)N2CCc3ccc(N4CCOCC4)cc3[C@@H]2C[C@@H]1N(C)C(=O)C(C)(C)C`: the activation was 3.72%.
For the molecule `CCOc1ccc(/C=C(/C#N)c2nnc(N3CCOCC3)n2-c2ccccc2)cc1OC`, the activation is -2.3%.
As for `Cn1c(N)cc(=O)n(C)c1=S`, the figure is -8.41%; as for `CN1CCOC1c1ccc(C2OCCN2C)cc1` (stereo not given), -9.68%.
For the molecule `Cc1nn2cc(-c3ccc(Cl)cc3)cnc2c1Br`, the activation is 132% (active).
Take `COc1ccc(CNc2nc(NCc3ccc(OC)cc3)c3ncn(C4CCCC4)c3n2)cc1`: the activation was -22%.
Regarding `O=C(CC1SCCNC1=O)Nc1ccc(Cl)cc1` (stereo not given), the activation is 26.1%.
For `Cc1ccc(N/C=C/C(=O)c2ccccc2)cc1C`, the activation is -1.56%.
Turning to `Cc1ccc(-c2cc(C(=O)N3CCc4ccccc4C3)no2)cc1`, the activation was -5%.
To `COc1cc(C(=O)OCc2cc(=O)n3ccsc3n2)ccc1OC(C)C` belongs 25%; to `O=CN1CCN(C(=O)c2ccc(Br)o2)CC1`, -12.5%.
On to `C[C@@H]1NS(=O)(=O)c2cc(Cl)ccc2O[C@@H]1c1ccccc1`, for which the activation was 2.48%.
As for `O=C(Nc1nnc(C2CC2)s1)c1cc(Cl)sc1Cl`, the activation was 6.39%.
For `CC(C)CNC(=O)c1cc(-c2ccc(Br)cc2)on1`, the activation was 124% (active).
Take `O=C1CC(c2ccccc2)C(=O)N2C(=O)CC(c3ccccc3)C(=O)N12` (stereo not given): the activation is 1.12%.
As for `Cc1ccn(-c2cccc(-n3ccc(C)n3)n2)n1`, the activation is 119% (active).
For the molecule `N#CC(Cc1cc2ccccc2n1S(=O)(=O)c1ccccc1)OCc1ccccc1` (stereo not given), the activation was -2.16%.
As for `C/C(=N\Nc1ccc(Cl)nn1)c1ccccc1O`, the activation was -45.2%.
Consider `O=C(NCCC(=O)N1O[C@@H]2C=C[C@H]1C2)OCC1c2ccccc2-c2ccccc21`, for which the activation was 12.3%.
As for `CCOC(=O)C(CO)NC(=O)C1(NC(C)=O)CCCC1` (stereo not given) (Ac-[Ac5c]-[ξS]-OEt), the figure is 14.3%; as for `CC(C)(C)OC(=O)C[C@@H]1C/C=C\C[C@@H](CC(=O)N(CCO)Cc2ccccc2)C(=O)N[C@H](Cc2ccccc2)COC1=O`, 8.13%.
Turning to `O=C1C[C@@H]2c3c(cccc3CN1Cc1ccccc1)C[C@@H](O)[C@H]2O`, the activation is 8.46%.
Consider `CSCCC1NC(=O)N(CC(=O)Nc2cccc(S(=O)(=O)N3CCCCCC3)c2)C1=O` (stereo not given), for which the activation is 11.8%.
For `Cc1cccc(NC(=O)Nc2ccc(OCc3ccccc3)cc2)n1`, the activation was -1.41%.
Consider `CCOC(=O)c1ccccc1NC(=O)CSc1nc2c(sc(=S)n2CC)c(=O)[nH]1`, for which the activation was 1.55%.
With `Cc1ccc(C(=O)CNc2ccc(F)cc2)cc1`, the activation was -0.394%.
To `O=C(Nc1cccc(F)c1)NC1CCCCCCC1` belongs 119% (active); to `COc1cc(C(=O)CCc2ccc3c(c2)OCO3)cc(OC)c1OC`, -4.27%; to `COC(=O)[C@@H]1CCCN1C(=O)c1cc(COc2cccc3cccnc23)on1`, -6.69%.
To `C/C(=N\Nc1ccccc1)c1cccs1` belongs -5.68%; to `CC(C)N(C(=O)[C@H]1C[C@H](CC(=O)NCCC2=CCCCC2)C(=O)N2CCc3c([nH]c4cc(CCC(=O)N(C)C)ccc34)[C@]12C)C(C)C`, 10.3%; to `COc1cc(C(=O)OCC(=O)NC23CC4CC(CC(C4)C2)C3)cc(OC)c1OC`, -3.15%.
With `O=C(NCCSc1ccccc1)c1ccco1`, the activation is 61.4%.
For the molecule `CN(C)c1cc[n+](Cc2ccccc2)cc1`, the activation is -11.3%.
Regarding `Cc1ccc2nc(N3C(=O)C(O)=C(C(=O)c4ccco4)C3c3cccc(O)c3)sc2c1` (stereo not given), the activation was 10%.
As for `CCc1ccc(NC(=O)Cn2nnc(C(=O)NCc3ccc4c(c3)OCO4)c2N)cc1`, the activation was -0.586%.
Regarding `COc1ccc(-c2ccc3c(c2)C2CC3CCN2CCC#N)cc1` (stereo not given), the activation was 0.239%.
On to `Cc1cccc(C)c1NC(=S)N1CCCCCC1`, for which the activation was -1.99%.
As for `O=C(NCCc1ccccc1)c1cccc(NC(=O)c2ccccc2)c1`, the activation is 20.5%.
As to `O=C(Nc1cccc(F)c1)NC1CCCc2ccccc21` (stereo not given), the activation is 11.6%.
To `Cc1ccc(C(=O)NC(=S)Nc2ccccc2C)cc1` belongs 51.8%; to `Cc1nc2cc(NC(=O)NC3CC3)ccc2n1C`, 13.8%; to `CCCN(C(=O)CSc1nnc(N)s1)c1c(N)n(Cc2ccccc2)c(=O)[nH]c1=O`, -11.7%.
For the molecule `O=C(N[C@H]1C/C=C\C(c2cccc(F)c2)N(Cc2ccccc2)C(=O)C1)OCC1c2ccccc2-c2ccccc21` (stereo not given in full), the activation is 20.8%.
In the case of `c1ccc(CCc2nc(-c3ccncc3)no2)cc1`, the activation was 57.8%.
Take `CN(c1ccc(C(=O)NCCC2=CCCCC2)cc1)S(C)(=O)=O`: the activation was 45.6%.
For the molecule `CCCN1CCN(C(=O)Cn2ncc3ccccc32)CC1`, the activation is -0.935%.
Consider `Cn1cc(C2OC(=O)c3ccccc32)c2ccccc21` (stereo not given), for which the activation was -10.6%.
Regarding `CSCCC(NC(=O)c1ccccc1)C(=O)N1CCN(Cc2ccc(Cl)cc2)CC1` (stereo not given), the activation is -8.56%.
Turning to `O=C(CN1CCN(c2ccccn2)CC1)N1CCc2ccccc21`, the activation is 19.8%.
For the molecule `Cc1cc(NC(=O)C(C)SCC(=O)Nc2cccc(S(=O)(=O)N3CCCCCC3)c2)no1` (stereo not given), the activation is -15.9%.
As for `CCc1ccc(C(=O)COC(=O)c2ccco2)cc1`, the figure is 99.6% (active); as for `O=C(Nc1ccc2ccccc2c1[N+](=O)[O-])c1ccccc1`, 37.5%; as for `CN(C(=O)c1cccc(NC(=O)Cc2cccc(NC(=O)C3CCCN(C(=O)C4CC4)C3)c2)c1)C1CCC1` (stereo not given), -0.0755%.
Take `O=[N+]([O-])c1ccc(COc2ccccc2CN2CCOCC2)cc1`: the activation is -8.16%.
As for `COc1ccc2sc(-c3ccc(N(C)C)cc3)c(-c3ccc4cc[nH]c4c3)c2c1`, the figure is 102% (active); as for `CCOc1ccc(Cn2nnc(C(=O)NCc3ccccc3)c2N)cc1`, 0.298%; as for `O=C(NN=Cc1ccc([N+](=O)[O-])cc1)C1CC1`, 17.3%.
Turning to `Cc1cc([N+](=O)[O-])ccc1NC(=O)C1CCCO1` (stereo not given), the activation is -1.67%.
To `CN(c1ccccc1)S(=O)(=O)c1cc(C(=O)N2CCN(c3ncccn3)CC2)ccc1Cl` belongs -2.71%.
Consider `C=CCNc1cnn(-c2ccc(C)cc2)c(=O)c1Cl`, for which the activation was 108% (active).
With `COc1ccccc1OCCCC(=O)Nc1ccc2c(c1)OCCO2`, the activation was 24.7%.
To `CN1CCN(C(=O)c2ccc(-c3ccc(Br)cc3)o2)CC1` belongs 123% (active).
Take `COc1cccc(NCCC(=O)c2cccc([N+](=O)[O-])c2)c1`: the activation was 85.6% (active).
For the molecule `O=[N+]([O-])c1ccc(NS(=O)(=O)c2ccccc2)c(Cl)c1`, the activation is -5.26%.
`c1ccc2c(CSCc3nc4ccccc4[nH]3)cccc2c1`: the activation was -9.4%.
As for `CC(=O)Nc1ccc(NC(=O)COC(=O)C2CCC(C(C)(C)C)CC2)cc1` (stereo not given), the activation is -0.038%.
Consider `COc1ccc(OCc2cc(C(=O)NCC3(C)COC3)no2)c(Cl)c1`, for which the activation was 37.2%.
As for `CC(C)N(C(=O)[C@H]1C[C@H](CC(=O)NC(C)(C)C)C(=O)N2CCc3c([nH]c4ccc(Cl)cc34)[C@]12C)C(C)C`, the activation was -26.3%.
Turning to `CCOC(=O)c1ccccc1OC(=O)Oc1ccccc1C(=O)OCC`, the activation was -22.1%.
For the molecule `O=C(CC1Sc2ccccc2NC1=O)NNc1ccc(Cl)c(Cl)c1` (stereo not given), the activation is 9.23%.
In the case of `COc1ccc(NC(=O)Nc2ccc3nsnc3c2)cc1`, the activation is 92.9% (active).
Turning to `C=CCn1c(SCc2c(C)noc2C)nc2sc3c(c2c1=O)CCC(C)C3` (stereo not given), the activation was -11.8%.
As to `COc1ccc(N2CCN(Cc3nnc(-c4ccccc4)o3)CC2)cc1`, the activation is -2.12%.
To `Cc1occc1C(=O)NNC(=S)NCC(C)C` belongs -2.13%.
With `CCCCc1ccc(NC(=S)N2CCCC(CO)C2)cc1` (stereo not given), the activation was 105% (active).
In the case of `COc1ccc(C(=O)NC2CCN(C(=S)Nc3ccccc3)CC2)cc1`, the activation is -0.484%.
On to `CC(C)Cc1cc(C(=O)Nc2cc(Br)ccc2O)no1`, for which the activation was 42.2%.
For the molecule `CC(=O)c1sc(N/N=C/c2ccc(C(C)C)cc2)nc1C`, the activation was 94.8% (active).
Take `O=c1c2ccccc2nnn1CSc1nnnn1-c1ccccc1`: the activation is 87.9% (active).
`C=CCn1c(=O)n(C)c2c(=O)n(C)c(=O)n(C)c21`: the activation is -2.68%.
On to `O=C(NCCC1=CCCCC1)c1ccc(-n2cncn2)cc1`, for which the activation is 83.6% (active).
With `CC(=O)OC1CCC2C3CCC4=C(CC(F)C(=O)C4)C3CCC12C` (stereo not given), the activation was 0.663%.
Consider `Cc1occc1C(=O)Nc1nnc(C2CCCCC2)s1`, for which the activation was 91.3% (active).
For `COc1ccc(-c2nnc(-c3ccc4ccccc4c3)o2)cc1`, the activation was 93.8% (active).
In the case of `CCOC(=O)C1CCCN(C(=O)C2CCN(S(=O)(=O)c3ccc(Cl)c(C(F)(F)F)c3)CC2)C1` (stereo not given), the activation was -3.48%.
Turning to `CC1CCc2c(sc3nc4n(c(=O)c23)CCS4)C1` (stereo not given), the activation was 73.6%.
As for `Cc1c(NS(=O)(=O)c2cccc(C(=O)Nc3ccc(SC(F)F)cc3)c2)c(=O)n(-c2ccccc2)n1C`, the activation was -11%.
As to `O=C(Nc1ccc(Cl)cc1)/C(=C1\CCCN1)[N+](=O)[O-]`, the activation is 88.7% (active).
`COc1ccc(Cn2cc(CN3CCS(=O)(=O)N(Cc4ccc(-c5cccc(Cl)c5)cc4)C(C)C3=O)nn2)cc1` (stereo not given): the activation was 0.982%.
As for `Brc1ccccc1/C=N/Nc1nc2ccccc2o1`, the activation was 81.1% (active).
With `CS(=O)(=O)N1CCc2cc(C(=O)Nc3ccccc3Br)ccc21`, the activation is 85.3% (active).
As for `COc1ccc(-c2cc3ncccc3cn2)cc1`, the figure is 72%; as for `COc1cc2c(cc1CNC[C@H]1O[C@@H](n3cnc(C(N)=O)n3)[C@H](O)[C@@H]1O)OCO2`, -7.21%.
`COC(=O)c1cc(NC(=O)C2C3C=CC(C3)C2C(=O)O)cc(C(=O)OC)c1` (stereo not given): the activation is 14.6%.
